The results in this text go back to paper PMC8384837, “Expanding the binding specificity for RNA recognition by a PUF domain”.

Holding throughout (experiment): yeast three-hybrid, YBZ-1, SC-Leu-His + 0.5 mM 3-AT, 4 days
Holding throughout (conditions): tags: N-Gal4 AD-HA kept; label: inside an RPR1-promoter hybrid RNA with tandem MS2 sites; ssRNA

For one test, the target named is T1, PUM1 PUF domain R6-VYN (Homo sapiens, UniProt Q14671 828-1176, N1043V;Q1047N).
T1 sequence: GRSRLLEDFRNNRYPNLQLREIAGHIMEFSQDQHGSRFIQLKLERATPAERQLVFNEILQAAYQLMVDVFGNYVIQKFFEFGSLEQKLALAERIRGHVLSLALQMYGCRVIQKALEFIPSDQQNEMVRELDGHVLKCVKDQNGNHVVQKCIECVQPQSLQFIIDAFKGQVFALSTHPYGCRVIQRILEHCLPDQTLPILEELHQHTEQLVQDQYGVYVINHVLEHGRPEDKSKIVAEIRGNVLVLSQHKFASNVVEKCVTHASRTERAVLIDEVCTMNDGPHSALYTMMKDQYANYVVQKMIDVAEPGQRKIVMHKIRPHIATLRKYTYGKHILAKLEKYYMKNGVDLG
An outline of the steps: (§1)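 Repeat regions from input (SC-Leu) and selection (SC-Leu-His + 0.5 mM 3-AT) plates were PCR-amplified and Illumina-sequenced after four days of growth. The cells were strain YBZ-1 with a LexA–MS2 coat fusion and a HIS3 reporter, co-expressing Pumilio-1 PUF domain libraries and matching RNA elements from a centromeric plasmid. The interaction score is the log change in variant frequency from input to selection, taken in log2 with a pseudocount of 1 for absent variants.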

Another test addresses T2, PUM1 PUF domain R6-AFL (Homo sapiens, UniProt Q14671 828-1176, N1043A;Y1044F;Q1047L).
T2 sequence: T1 sequence with V216A, Y217F, N220L
The gist of the method:
as §1

In a further test the target is PUM1 PUF domain R1-RCS (Homo sapiens, UniProt Q14671 828-1176, S863R;R864C;Q867S). An outline of the steps: as §1
A further test has as its target PUM1 PUF domain R5-PFL (Homo sapiens, UniProt Q14671 828-1176, C1007P;R1008F;Q1011L). The gist of the method: as §1
In the next test the target is PUM1 PUF domain R5-WHS (Homo sapiens, UniProt Q14671 828-1176, C1007W;R1008H;Q1011S). The gist of the method:
as §1

Another test addresses PUM1 PUF domain R5-FRR (Homo sapiens, UniProt Q14671 828-1176, C1007F;Q1011R). The gist of the method: as §1
The target in another test is PUM1 PUF domain R3-FFV (Homo sapiens, UniProt Q14671 828-1176, C935F;R936F;Q939V). The gist of the method: as §1
In another test the target is PUM1 PUF domain R5-SAC (Homo sapiens, UniProt Q14671 828-1176, C1007S;R1008A;Q1011C). The gist of the method: as §1
The target in a further test is PUM1 PUF domain R5-QMG (Homo sapiens, UniProt Q14671 828-1176, C1007Q;R1008M;Q1011G). The gist of the method: as §1
The target of a further test is PUM1 PUF domain R1-MRR (Homo sapiens, UniProt Q14671 828-1176, S863M;Q867R). An outline of the steps:
as §1

The target in another test is PUM1 PUF domain R1-GIR (Homo sapiens, UniProt Q14671 828-1176, S863G;R864I;Q867R). The gist of the method:
as §1

Changes are numbered by the printed parent chain.

PUM1 PUF domain R1-RCS, sequence (Q14671 828-1176 S863R/R864C/Q867S): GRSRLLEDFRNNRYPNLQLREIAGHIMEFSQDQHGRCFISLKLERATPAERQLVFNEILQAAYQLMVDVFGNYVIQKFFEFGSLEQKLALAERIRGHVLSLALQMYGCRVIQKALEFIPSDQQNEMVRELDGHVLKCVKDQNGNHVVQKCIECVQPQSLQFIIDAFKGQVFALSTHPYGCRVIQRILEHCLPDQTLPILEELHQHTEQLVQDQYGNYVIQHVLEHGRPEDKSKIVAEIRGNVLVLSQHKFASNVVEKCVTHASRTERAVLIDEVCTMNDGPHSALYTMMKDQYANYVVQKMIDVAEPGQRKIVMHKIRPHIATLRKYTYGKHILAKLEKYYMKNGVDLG
PUM1 PUF domain R5-FRR, sequence (Q14671 828-1176 C1007F/Q1011R): as the sequence (Q14671 828-1176 S863R/R864C/Q867S) above, with R36S, C37R, S40Q, C180F, Q184R counted along it

For the sequence “GGCUAGAACUAGUGGAUCCCCCGGCGCCCGGCGGCUCGAGCCCGGGUAAGUGAAAAUAGUCUGCAUGCCGCCGGGCGCCAUGCCUGCAGGUCGACUCUAGAAAACAUG”, the binding signal was 6.4 log2 enrichment (interaction score) with PUM1 PUF domain R6-VYN and 4.25 log2 enrichment (interaction score) in the test with PUM1 PUF domain R6-AFL.

For the sequence “GGCUAGAACUAGUGGAUCCCCCGGCGCCCGGCGGCUCGAGCCCGGGUAAGUGUAAAUGGUCUGCAUGCCGCCGGGCGCCAUGCCUGCAGGUCGACUCUAGAAAACAUG”, the binding signal with PUM1 PUF domain R1-RCS is 1.75 log2 enrichment (interaction score).

As for “GGCUAGAACUAGUGGAUCCCCCGGCGCCCGGCGGCUCGAGCCCGGGUAAGUGUUAAUAGUCUGCAUGCCGCCGGGCGCCAUGCCUGCAGGUCGACUCUAGAAAACAUG”, the figures for the binding signal with PUM1 PUF domain R5-PFL, with PUM1 PUF domain R5-WHS and with PUM1 PUF domain R5-FRR were 4.31 log2 enrichment (interaction score), 4.68 log2 enrichment (interaction score) and 3.38 log2 enrichment (interaction score), respectively.

For “GGCUAGAACUAGUGGAUCCCCCGGCGCCCGGCGGCUCGAGCCCGGGUAAGUGUAAUUAGUCUGCAUGCCGCCGGGCGCCAUGCCUGCAGGUCGACUCUAGAAAACAUG”, the binding signal with PUM1 PUF domain R3-FFV was 1.62 log2 enrichment (interaction score).

With “GGCUAGAACUAGUGGAUCCCCCGGCGCCCGGCGGCUCGAGCCCGGGUAAGUGUGAAUAGUCUGCAUGCCGCCGGGCGCCAUGCCUGCAGGUCGACUCUAGAAAACAUG”, the binding signal with PUM1 PUF domain R5-SAC was 3.04 log2 enrichment (interaction score); with PUM1 PUF domain R5-QMG, 2.26 log2 enrichment (interaction score).

“GGCUAGAACUAGUGGAUCCCCCGGCGCCCGGCGGCUCGAGCCCGGGUAAGUGUAAAUCGUCUGCAUGCCGCCGGGCGCCAUGCCUGCAGGUCGACUCUAGAAAACAUG”: the binding signal is 2.6 log2 enrichment (interaction score) with PUM1 PUF domain R1-MRR, 4.44 log2 enrichment (interaction score) in the test with PUM1 PUF domain R1-GIR and 3.49 log2 enrichment (interaction score) with PUM1 PUF domain R1-RCS.
